According to PubChem BioAssay:
Calls of active or inactive are those of the source.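 How the source made its calls, unless noted: active means primary screen active and over 50% activation in each of two duplicate runs; inactive means the rest.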

Tested on: TRPC4 beta (transient receptor potential cation channel C4), mouse
Test: activators of mouse TRPC4 channel, confirmation, cell-based, Fluo4 calcium, HEK293 TRPC4beta/mu-opioid, duplicates, 10 µM (AID 2426;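 active means fluorescence ratio normalized to control raised more than 50% in primary screen plus both repeat runs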)
Settings: Fluo4 calcium fluorescence, at 10 µM

outcome, inactive:
CCOC(=O)c1oc2ccccc2c1CN1CCCCC1
CC(C)Cc1cc(CN2CCCC(CO)(Cc3cccc(Cl)c3)C2)[nH]n1 (centres undefined)
CCCCOc1ccc(CSCCN=C(N)N)cc1
N#Cc1c(NC(=O)C2CC(Cl)=CCC2C(=O)O)sc2c1CCCCC2 (centres undefined)
Cc1ccccc1C(=O)NC1CC2CCC(C1)N2Cc1ccccc1 (centres undefined)
COc1ccc(/C=C2\SC(=S)N(C(Cc3ccccc3)C(=O)O)C2=O)cc1 (centres undefined)
Cc1cc(NCc2ccccc2)nc(N2CCOCC2)n1
CCCc1nc(SC2CCCC2)c2c(=O)n(C)c(=O)n(C)c2n1
Fc1ccccc1Sc1ccccc1CNC1=NCCN1
CCc1nc2ccccc2n1Cc1ccccc1OC
CSc1nc(N2CCOCC2)c2c3c(sc2n1)CCCC3
COc1cccc(CNC(=O)CCC2CCCN(Cc3cc(Cl)ccc3O)C2)c1 (centres undefined)
CCOC(=O)C1(Cc2ccccc2C)CCCN(Cc2ccc(NC(C)=O)cc2)C1 (centres undefined)
CCn1c(NCc2c[nH]c3ccccc23)nc2ccccc21
O=C(c1ccc2c(c1)OCO2)C1CCCN(Cc2ccccc2OC(F)F)C1 (centres undefined)
CC(C)(C)c1cc2cccnc2n1Cc1ccccc1
Cc1cccc(C)c1-n1cccc1/C=C1\SC(=S)N(c2cccc(C(=O)O)c2)C1=O
COc1ccc2nc(NCc3ccccc3)[nH]c2c1
Cc1ccc(C(=O)NC(=S)Nc2c(C)ccc3nsnc23)cc1
Cc1ccccc1N1CC(O)(c2cccs2)[N+]2=C1CCCC2 (centres undefined)

Tested on: transient receptor potential cation channel C4 beta (TRPC4), mouse
Test: activators of mouse TRPC4 channel, confirmation, cell-based, second round, Fluo4, HEK293 TRPC4beta/mu-opioid, 1 µM (AID 2461)
Settings: Fluo4 calcium fluorescence, at 1 µM

outcome, inactive:
Cc1cc(/C=C2/C(=N)N3C(=NC2=O)SN=C3S(C)(=O)=O)c(C)n1-c1ccccc1F
Cc1ccc(O)c(CNc2nc3ccccc3[nH]2)c1
CC(Oc1ccc(Cl)cc1Cl)c1nc(-c2ccccn2)no1 (centres undefined)
Fc1ccccc1COc1ccccc1CNCc1ccncc1
CC12CC3(C)CC(C)(C1)CC(NC(=O)N1CCCC1)(C2)C3
Clc1cccc(COn2c(-c3ccc(Cl)cc3Cl)nc3ncccc32)c1
CC1CCN(CCCOc2ccc(OCc3ccccc3)cc2)CC1
CCN(CC)C(=O)C1CCCN(Cc2cccc(Oc3ccccc3)c2)C1 (centres undefined)
O=C(O)c1ccc(NC(=S)NC(=O)c2ccc(-c3ccccc3)cc2)cc1
Cc1ccc(C)c2[nH]c(=O)c(CN(Cc3nnnn3C3CCCCC3)CC3CCCO3)cc12 (centres undefined)
CC(C)CN(CC(C)C)c1nc(N)c(C#N)c(CC#N)c1C#N
CC(C)Oc1cccc(C(=O)C2CCCN(Cc3cnn(C(C)C)c3)C2)c1 (centres undefined)
Cc1ccc(O)c(Sc2cc(C)ccc2O)c1
Cc1cccc(Cn2c(C(C)(C)C)cc3cccnc32)c1
Cc1cc(N2CCC(C)CC2)nc2cccc(O)c12
CSCCNCc1cn(-c2ccc(F)cc2F)nc1-c1ccccc1C
CC(/C=C1\SC(=S)N(C(C(=O)O)C(C)C)C1=O)=C\c1ccccc1 (centres undefined)
CCN(CC)CCn1c2ccccc2c2cnc(N)c(C#N)c21
CCOC(=O)C1CCN(CC(O)COc2ccc(C(C)(C)C)cc2)CC1 (centres undefined)
CCOC(=O)c1oc2ccccc2c1CN1CCCCC1
CC(C)Cc1cc(CN2CCCC(CO)(Cc3cccc(Cl)c3)C2)[nH]n1 (centres undefined)
CCCCOc1ccc(CSCCN=C(N)N)cc1
N#Cc1c(NC(=O)C2CC(Cl)=CCC2C(=O)O)sc2c1CCCCC2 (centres undefined)
Cc1ccccc1C(=O)NC1CC2CCC(C1)N2Cc1ccccc1 (centres undefined)
COc1ccc(/C=C2\SC(=S)N(C(Cc3ccccc3)C(=O)O)C2=O)cc1 (centres undefined)
Cc1cc(NCc2ccccc2)nc(N2CCOCC2)n1
CCCc1nc(SC2CCCC2)c2c(=O)n(C)c(=O)n(C)c2n1
Fc1ccccc1Sc1ccccc1CNC1=NCCN1
CCc1nc2ccccc2n1Cc1ccccc1OC
CSc1nc(N2CCOCC2)c2c3c(sc2n1)CCCC3
COc1cccc(CNC(=O)CCC2CCCN(Cc3cc(Cl)ccc3O)C2)c1 (centres undefined)
CCOC(=O)C1(Cc2ccccc2C)CCCN(Cc2ccc(NC(C)=O)cc2)C1 (centres undefined)
CCn1c(NCc2c[nH]c3ccccc23)nc2ccccc21
O=C(c1ccc2c(c1)OCO2)C1CCCN(Cc2ccccc2OC(F)F)C1 (centres undefined)
CC(C)(C)c1cc2cccnc2n1Cc1ccccc1
Cc1cccc(C)c1-n1cccc1/C=C1\SC(=S)N(c2cccc(C(=O)O)c2)C1=O
COc1ccc2nc(NCc3ccccc3)[nH]c2c1
Cc1ccc(C(=O)NC(=S)Nc2c(C)ccc3nsnc23)cc1
Cc1ccccc1N1CC(O)(c2cccs2)[N+]2=C1CCCC2 (centres undefined)
